In PubChem BioAssay (NCATS):
Inconclusive results are not listed. Unmarked numbers belong to inactive results. Activity calls are given as the source filed them. Calls follow the shape of the dose curve; as a rule, active = well fitted curve in the direction sought with a large enough effect; inconclusive = small, poorly fitted or top-dose-only effect, or another doubt; inactive = no such curve, though single readings can be large; an effect the other way counts as inactive or inconclusive.

molecular target: Protein phosphatase 1D (Homo sapiens) (UniProt O15297); test: RapidFire Mass Spectrometry qHTS Assay for Modulators of WT P53-Induced Phosphatase 1 (WIP1) (AID 1347424); conditions: WIP1 dephosphorylation of phosphopeptide, RapidFire MS; series mostly up to 63 µM; activity change, negative = inhibition: at the top concentration;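 also: amount of dephosphorylated VEPPL-S-QETFS peptide product formed by WIP1; plate controls were DMSO wells for no effect and GSK830371 inhibitor control at 10 µM for full effect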
In short: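 WIP1 (10 nM final) was preincubated 1 h at room temperature with compounds in Tris-HCl pH 7.5, 30 mM MgCl2, TCEP, EGTA, BSA; 2 uM VEPPL-pS-QETFS phosphopeptide was added for 5 min, quenched with formic acid, and dephosphorylated product quantified by RapidFire MS.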

Sequence of Protein phosphatase 1D (Homo sapiens) (O15297 whole entry, looked up): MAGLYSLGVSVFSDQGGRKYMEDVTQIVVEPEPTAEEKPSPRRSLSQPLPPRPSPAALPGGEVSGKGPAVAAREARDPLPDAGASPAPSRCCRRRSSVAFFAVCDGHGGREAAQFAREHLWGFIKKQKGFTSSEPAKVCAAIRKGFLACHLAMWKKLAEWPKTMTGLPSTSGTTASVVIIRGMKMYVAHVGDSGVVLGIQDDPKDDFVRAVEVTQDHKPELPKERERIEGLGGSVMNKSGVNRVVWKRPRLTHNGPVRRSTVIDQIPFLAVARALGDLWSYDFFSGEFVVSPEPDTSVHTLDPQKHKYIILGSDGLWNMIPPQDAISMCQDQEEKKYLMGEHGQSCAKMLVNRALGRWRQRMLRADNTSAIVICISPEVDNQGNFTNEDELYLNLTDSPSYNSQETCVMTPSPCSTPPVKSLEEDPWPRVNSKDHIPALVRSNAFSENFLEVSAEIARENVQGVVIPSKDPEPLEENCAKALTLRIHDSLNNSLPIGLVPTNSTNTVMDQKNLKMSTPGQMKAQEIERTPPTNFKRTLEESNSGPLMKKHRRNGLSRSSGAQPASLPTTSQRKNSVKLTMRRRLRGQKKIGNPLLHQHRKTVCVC

SMILES | activity change, negative = inhibition | outcome
CCN(CC)CCOC(=O)c1ccc(N)cc1 | 4.39% | –
CN1C[C@H]2c3ccccc3Oc3ccc(Cl)cc3[C@@H]2C1 | 2.72% | –
CC(=O)c1ccc(S(=O)(=O)NC(=O)NC2CCCCC2)cc1 | 10.2% | –
CC[C@]1(O)C[C@@H]2CN(CCc3c([nH]c4ccccc34)[C@@](C(=O)OC)(c3cc4c(cc3OC)N(C)[C@H]3[C@@](O)(C(=O)OC)[C@H](OC(C)=O)[C@]5(CC)C=CCN6CC[C@]43[C@@H]65)C2)C1 | – | inactive
O=C(O)Cc1cccc2ccccc12 | – | inactive
CCn1cc(C(=O)O)c(=O)c2ccc(C)nc21 | 5.63% | –
COC[C@@H](c1ccc(C(F)(F)F)cc1)N1CCN(C2(C)CCN(C(=O)c3c(C)ncnc3C)CC2)C[C@H]1C | 25.6% | –
OC[C@@H](O)[C@H](O)[C@H](O)[C@@H](O)CO | – | inactive
C[C@@H](O)[C@H]1C(=O)N2C(C(=O)O)=C(S[C@@H]3CN[C@H](C(=O)N(C)C)C3)[C@H](C)[C@H]12 | – | inactive
O=C(O)c1cc(-c2ccccc2)nc2ccccc12 | 0.948% | –
CN(C)CCC(c1ccccc1)c1ccccn1 (stereo unspecified) | -0.0413% | –
O=C(O)CCc1nc(-c2ccccc2)c(-c2ccccc2)o1 | -7.71% | –
CCN(CC)CCNC(=O)c1ccc(N)cc1 | 5.47% | –
N#C[C@H]1C[C@H]2C[C@@H]2N1C(=O)[C@@H](N)C12CC3CC(CC(O)(C3)C1)C2 | -1% | –
O=c1[nH]cnc2c1ncn2[C@H]1CC[C@@H](CO)O1 | 0.302% | –

molecular target: Protein phosphatase 1D (Homo sapiens) (UniProt O15297); test: Rhodamine-PBP qHTS Assay for Modulators of WT P53-Induced Phosphatase 1 (WIP1) (AID 1347425); conditions: recombinant WIP1, Rhodamine-PBP phosphate fluorescence, real-time; series mostly up to 57.5 µM; activity change, negative = inhibition: at the top concentration; also: % of control where 0% means no effect
In short: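 Steps: enzyme with Rh-PBP sensor and compounds, room-temperature incubation of 1 hr, baseline read, addition of VEPPL-pS-QETFS (10 uM final), kinetic fluorescence reads at 525/598 nm. Activity equals final minus baseline signal.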

SMILES | activity change, negative = inhibition | outcome
CCN(CC)CCOC(=O)c1ccc(N)cc1 | 19.9% | –
CN1C[C@H]2c3ccccc3Oc3ccc(Cl)cc3[C@@H]2C1 | 7.36% | –
CC(=O)c1ccc(S(=O)(=O)NC(=O)NC2CCCCC2)cc1 | -7.03% | –
CC[C@]1(O)C[C@@H]2CN(CCc3c([nH]c4ccccc34)[C@@](C(=O)OC)(c3cc4c(cc3OC)N(C)[C@H]3[C@@](O)(C(=O)OC)[C@H](OC(C)=O)[C@]5(CC)C=CCN6CC[C@]43[C@@H]65)C2)C1 | – | inactive
O=C(O)Cc1cccc2ccccc12 | – | inactive
CCn1cc(C(=O)O)c(=O)c2ccc(C)nc21 | 7.88% | –
COC[C@@H](c1ccc(C(F)(F)F)cc1)N1CCN(C2(C)CCN(C(=O)c3c(C)ncnc3C)CC2)C[C@H]1C | 9.73% | –
OC[C@@H](O)[C@H](O)[C@H](O)[C@@H](O)CO | – | inactive
C[C@@H](O)[C@H]1C(=O)N2C(C(=O)O)=C(S[C@@H]3CN[C@H](C(=O)N(C)C)C3)[C@H](C)[C@H]12 | – | inactive
O=C(O)c1cc(-c2ccccc2)nc2ccccc12 | – | inactive
CN(C)CCC(c1ccccc1)c1ccccn1 (stereo unspecified) | 5.49% | –
O=C(O)CCc1nc(-c2ccccc2)c(-c2ccccc2)o1 | -23.4% | –
CCN(CC)CCNC(=O)c1ccc(N)cc1 | -12.7% | –
CC1=C(/C=C/C(C)=C/C=C/C(C)=C/C(=O)Nc2ccc(O)cc2)C(C)(C)CCC1 | -20.4% | –
N#C[C@H]1C[C@H]2C[C@@H]2N1C(=O)[C@@H](N)C12CC3CC(CC(O)(C3)C1)C2 | 3.41% | –
O=c1[nH]cnc2c1ncn2[C@H]1CC[C@@H](CO)O1 | 15.3% | –
